Measurements as given in PubChem BioAssay (NCI).
This is part of a sample that, as a whole, favours compounds with a hit. Of some 79,000 tested, about 15% had one in any assay. Active and inactive are the calls of the source. Rule as the data show it: active = growth inhibition above about 70%; inactive = the rest.

Key:
[1] = NCI Yeast Anticancer Drug Screen. Data for the rad50 strain (AID 155);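 also: 0% = growth of vehicle-only cultures of the same strain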; details: S. cerevisiae rad50 strain growth inhibition, stronger effect = higher value
Method in brief: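 Readout: growth inhibition relative to vehicle-treated cultures. Compound exposure was carried out in a genetically defined yeast strain deficient in DNA damage repair.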

[2] = NCI Yeast Anticancer Drug Screen. Data for the mec2-1 strain (AID 157); details: S. cerevisiae mec2-1 strain, stronger effect = higher value
Method in brief: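 mec2-1 yeast strain, carrying an alteration in DNA damage repair or cell cycle control, was exposed to compounds; growth inhibition was measured relative to vehicle-treated controls.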

[3] = NCI Yeast Anticancer Drug Screen. Data for the sgs1 mgt1 strain (AID 161);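 also: 0% = growth of cultures given vehicle only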; details: S. cerevisiae sgs1 mgt1 strain, stronger effect = higher value
Method in brief: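 Yeast cells carrying a defined DNA-repair defect were exposed to test compounds. Growth inhibition was measured relative to vehicle-treated controls.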

[4] = NCI Yeast Anticancer Drug Screen. Data for the cln2 rad14 strain (AID 165);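 also: 0% = growth equal to vehicle treated cultures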; details: S. cerevisiae cln2 rad14 strain, stronger effect = higher value
Method in brief: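 Yeast carrying cln2 and rad14 alterations (cell cycle control and DNA damage repair) were exposed to compounds. Growth inhibition was measured against vehicle-treated controls.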

[5] = NCI Yeast Anticancer Drug Screen. Data for the bub3 strain (AID 167); details: S. cerevisiae bub3 mutant strain, stronger effect = higher value
Method in brief: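 Readout: yeast growth inhibition, expressed relative to vehicle-only wells. The test organism is a mutant strain from a panel with lesions in DNA repair or checkpoint genes.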

[6] = NCI Yeast Anticancer Drug Screen. Data for the mlh1 rad18 strain (AID 175); details: S. cerevisiae mlh1 rad18 strain growth inhibition, stronger effect = higher value
Method in brief: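 Growth inhibition of the yeast strain was measured after compound exposure and expressed relative to vehicle-treated controls. The strain carries defined defects in DNA damage repair.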

[7] = at 5.0 µM (retest, dose inferred, filed as 0.5)
[8] = at 50.0 µM (retest, dose inferred, filed as 5.0)

Measured: growth inhibition

O=C(CCCCN1CCN2c3ccccc3CCC2C1)c1ccccc1 (configuration not stated)
inactive: [1]; [7] -3% | [1]; [8] 51% | [2]; [7] 2% | [2]; [8] 53% | [3]; [7] 15% | [4]; [7] -2% | [4]; [8] 39% | [4]; at 50.0 µM 58.8% | [5]; [7] 1% | [5]; [8] 37% | [5]; at 50.0 µM 53.8% | [6]; [7] 38% | [6]; at 50.0 µM 68.9%
active: [1]; at 50.0 µM 90.4% | [2]; at 50.0 µM 70.9% | [3]; [8] 80% | [3]; at 50.0 µM 94.4% | [6]; [8] 83%

O=c1[nH]c2c([N+](=O)[O-])cc(Cl)cc2nc1/C=C(\O)c1ccco1
active: [1]; [8] 74% | [1]; at 50.0 µM 72.7% | [3]; at 50.0 µM 84.2% | [6]; [8] 70% | [6]; at 50.0 µM 80%
inactive: [1]; [7] 17% | [2]; [7] -5% | [2]; [8] 44% | [2]; at 50.0 µM 56.1% | [3]; [7] 1% | [3]; [8] 54% | [4]; [7] -1% | [4]; [8] 62% | [4]; at 50.0 µM 59% | [5]; [7] 4% | [5]; [8] 66% | [5]; at 50.0 µM 32.6% | [6]; [7] -4%

O=C1c2ccccc2CC(Br)c2ccccc21 (configuration not stated)
inactive: [1]; [7] -2% | [2]; [7] -4% | [2]; at 50.0 µM 27.4% | [3]; [7] 3% | [4]; [7] -77% | [4]; at 50.0 µM 1.7% | [5]; [7] -10% | [5]; [8] -3% | [5]; at 50.0 µM 42.5% | [6]; [7] 1%
active: [1]; [8] 97% | [1]; at 50.0 µM 97.2% | [2]; [8] 94% | [3]; [8] 94% | [3]; at 50.0 µM 81.8% | [4]; [8] 80% | [6]; [8] 98% | [6]; at 50.0 µM 97.7%

Oc1ccc(Cl)cc1-c1ccccc1
inactive: [1]; [7] -1% | [2]; [7] -15% | [3]; [7] -13% | [4]; [7] -48% | [4]; [8] 68% | [5]; [7] 1% | [5]; [8] 68% | [6]; [7] 11%
active: [1]; [8] 86% | [1]; at 50.0 µM 94.1% | [2]; [8] 83% | [2]; at 50.0 µM 97% | [3]; [8] 76% | [3]; at 50.0 µM 90.2% | [4]; at 50.0 µM 74.2% | [5]; at 50.0 µM 94.7% | [6]; [8] 91% | [6]; at 50.0 µM 91.7%

COc1ccc(C(c2ccc(N(C)C)cc2)c2ccc(N(C)C)cc2)cc1
active: [1]; [7] 97% | [1]; [8] 85% | [1]; at 50.0 µM 93.5% | [2]; [7] 98% | [2]; [8] 88% | [2]; at 50.0 µM 93% | [3]; [7] 99% | [3]; [8] 89% | [3]; at 50.0 µM 94% | [4]; [7] 98% | [4]; [8] 85% | [5]; [7] 99% | [5]; [8] 90% | [5]; at 50.0 µM 94.5% | [6]; [7] 99% | [6]; [8] 87% | [6]; at 50.0 µM 73.2%
inactive: [4]; at 50.0 µM 41.6%

CN(C)c1ccc2c(c1)N(C)c1ccccc1C2(Cl)c1ccccc1 (configuration not stated)
active: [1]; [7] 96% | [1]; [8] 99% | [1]; at 50.0 µM 99.2% | [2]; [7] 99% | [2]; [8] 100% | [2]; at 50.0 µM 99.5% | [3]; [7] 90% | [3]; [8] 99% | [3]; at 50.0 µM 99.3% | [4]; [7] 70% | [4]; [8] 98% | [4]; at 50.0 µM 99.2% | [5]; [7] 89% | [5]; [8] 99% | [5]; at 50.0 µM 99.3% | [6]; [7] 95% | [6]; [8] 99% | [6]; at 50.0 µM 99.4%

Cc1cccc2c(CC(=O)O)c[nH]c12
inactive: [1]; [7] 60% | [3]; [7] 67%
active: [1]; [8] 98% | [1]; at 50.0 µM 99.2% | [2]; [7] 76% | [2]; [8] 99% | [2]; at 50.0 µM 99.5% | [3]; [8] 99% | [3]; at 50.0 µM 99.6% | [4]; [7] 73% | [4]; [8] 99% | [4]; at 50.0 µM 99.2% | [5]; [7] 93% | [5]; [8] 97% | [5]; at 50.0 µM 99.4% | [6]; [7] 92% | [6]; [8] 98% | [6]; at 50.0 µM 99.3%

O=C(c1ccc(Br)cc1)C1N=NCC1c1ccccc1 (configuration not stated)
inactive: [1]; [7] 1% | [1]; [8] 36% | [1]; at 50.0 µM -4.75% | [2]; [7] 9% | [2]; [8] 52% | [2]; at 50.0 µM 64.7% | [3]; [7] 4% | [3]; [8] -14% | [3]; at 50.0 µM 64.7% | [4]; [7] 6% | [4]; [8] 65% | [4]; at 50.0 µM 12.8% | [5]; [7] 0% | [5]; [8] 59% | [6]; [7] -4% | [6]; [8] 64%
active: [5]; at 50.0 µM 86.3% | [6]; at 50.0 µM 80.2%

CC(=O)Nc1ccc(NC(=S)Nc2ccc(NC(C)=O)cc2)cc1
inactive: [2]; [7] 47% | [2]; at 50.0 µM 15% | [3]; [7] 68% | [3]; at 50.0 µM -1.7% | [4]; [7] 43% | [4]; at 50.0 µM -5.1% | [5]; [7] 62% | [5]; at 50.0 µM 0.6% | [6]; at 50.0 µM 13.8%
active: [1]; [7] 97% | [1]; [8] 99% | [1]; at 50.0 µM 92% | [2]; [8] 100% | [3]; [8] 100% | [4]; [8] 99% | [5]; [8] 100% | [6]; [7] 82% | [6]; [8] 99%
